5 molecules from PubChem BioAssay can be followed below.

Experiment [1] is described as follows: rapamycin-like changes in RPL19A-GFP expression – cell-based, S. cerevisiae, multiplex flow cytometry, primary screen (AID 1862; in the data active means percent of DMSO control GFP below about 86%;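 further: lower values mimic rapamycin by blocking the RPL19A rise seen in DMSO cells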). As to conditions: S. cerevisiae RPL19A-GFP strain, flow cytometry fluorescence, 3 h; at 10 µM; stronger effect = lower value. For orientation: In flow cytometry, cells or beads pass a laser one at a time.
Experiment [2] in a line: TOR pathway GLN3 branch reporter MEP2-GFP changes – S. cerevisiae, multiplex flow cytometry, primary screen (AID 1867;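 active means GFP response, as percent of the DMSO control, above the screen-wide mean plus 3 SD, about 139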;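 further: median GFP channel fluorescence of barcode-gated MEP2-GFP cells measured by flow cytometry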). As to conditions: S. cerevisiae MEP2-GFP strain, 3 h, at 10 µM, stronger effect = higher value, 100% means same as DMSO wells.
Experiment [3] is described as follows: TOR pathway RTG branch CIT2 reporter changes – S. cerevisiae, GFP fusion, multiplex flow cytometry, primary screen (AID 1870;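 active means percent response above a set limit, the screen-wide mean plus 3 SD, cut at about 130% in these data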;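 further: barcoded CIT2-GFP strain pooled with four other GFP strains with rapamycin as positive control; median GFP fluorescence per well over plate mean of DMSO wells so 100% = DMSO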). The settings on record: S. cerevisiae CIT2-GFP expression, 3 h, at 10 µM, stronger effect = higher value.
Experiment [4] can be described thus: TOR pathway LAP4-GFP level changes – S. cerevisiae, multiplex flow cytometry, primary screen (AID 1873;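 active means GFP signal, as percent of the solvent control, above the screen mean plus 3 SD, about 149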). As to conditions: S. cerevisiae LAP4-GFP expression, 3 h, at 10 µM, stronger effect = higher value.
Experiment [5] can be described thus: yeast AGP1-GFP level changes, GLN3 branch – cell-based, multiplex flow cytometry, S. cerevisiae, primary screen (AID 1887;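 active means GFP signal above the screen-wide mean plus 3 SD, that is over about 124.5% of the solvent control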;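 further: AGP1-GFP fusion strain of S. cerevisiae within a five-strain barcoded multiplex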). The settings on record: 3 h, at 10 µM, stronger effect = higher value.
Experiment [6] can be described thus: reduced mouse 2C T cell binding to pMHC/ICAM-1 vesicles – MLPCN validation set, flow cytometry, LFA-1/ICAM-1 modulator project, pilot screen (AID 2523;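 active means response below a set limit, under 55% cells CD8-positive and vesicle-bound, and CD8 cells' 90th-percentile brightness under 279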;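 on vesicle binding response: mean PE anti-B7-1 fluorescence of CD8+ cells relative to row control; 100% = QL9-loaded vesicles with DMSO vehicle in the same plate row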). The settings on record: 2C mouse CD8+ T cells, at 7 µM, stronger effect = lower value; double positive events: measured here: CD8+/vesicle+ event percentage.
Experiment [7] concerns the target Integrin beta-1 (Homo sapiens) + Integrin alpha-4 (Homo sapiens) (UniProt P13612+P05556). Kind of experiment: alpha4beta1 integrin LIBS antibody binding reduction – U937 cells, HUTS-21 mAb, flow cytometry, validation set, VLA-4 allosteric modulator project, pilot screen (AID 2674;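 active means inhibition above 50%, about 3 SD of the validation set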;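 further: antibody binding induced by the VLA-4 ligand LDV present at three times its Kd; 0% = LDV ligand with antibody and no compound and 100% = antibody without LDV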). The settings on record: HUTS-21 LIBS mAb binding, at 6.7 µM, stronger effect = higher value, binding induced by LDV ligand.

Experiment [8] in a line: calorie-restriction mimetic ROS inhibitors, yeast – validation compound set, pilot screen (AID 2706;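 active means superoxide response below 65% of plate, a cut near 3 SD across the whole screen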;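 further: yeast exposed to compound for one week at 30 degrees C before staining; 100% = mean of all compound wells on the same plate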). The settings on record: S. cerevisiae aging, superoxide DHE fluorescence; at 10 µM; stronger effect = lower value.
The target of experiment [9] is Beta-adrenergic receptor kinase 1 (Homo sapiens) (UniProt P25098). Kind of experiment: GRK2 binders displacing RNA aptamer, biochemical, validation, human GRK2, bead flow cytometry (AID 488806;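 active means aptamer binding inhibition above 30%, about 3 SD of noise from non-fluorescent compounds; inactive means inhibition at or below 30%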). The settings on record: bead-bound GRK2, FAM-aptamer displacement, at 10 µM, stronger effect = higher value.
Experiment [10] deals with Beta-2 adrenergic receptor (Homo sapiens) (UniProt P07550). The experiment in a line: agonist-induced loss of surface beta2AR – cell-based, FAP fluorogen, flow cytometry, validation set, pilot screen (AID 504459;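 active means percent response above 42, roughly 3 SD of non-fluorescent test compounds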;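 further: agonist-driven loss of surface beta2AR via internalization measured by FAP dye flow cytometry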). As to conditions: Am2.2-beta2AR cells, at 10 µM, stronger effect = higher value.
In experiment [11] the target is AP-2 complex subunit beta (Homo sapiens) (UniProt P63010). The experiment in a line: beta-arrestin/AP2 interaction blockers – biochemical, validation set, GST-AP2 beads, flow cytometry, pilot screen (AID 504541).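 Further: AP2 carries R879A mutation and is captured from E. coli lysate; bead-bound FITC arrestin peptide fluorescence measuring arrestin peptide binding to AP2; 0% = DMSO wells and 100% = excess unlabeled arrestin peptide control.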 The settings on record: FITC arrestin peptide, at 10 µM, stronger effect = higher value, AP2 beta2 appendage fragment, R879A mutant.
A short description of experiment [12]: cytosolic pH regulators acting via V-ATPase – S. cerevisiae, pHLuorin, HTS validation (AID 504600; in the data active means response above about 15%;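 further: plate controls were DMSO for no effect and reference compound for full effect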). The settings on record: V-ATPase proton transport, at 10 µM, stronger effect = higher value.
The subject of experiment [13] is anti-desmoglein-3 scFv antibody binding to human DSG3. The experiment in a line: blockers of pathogenic pemphigus antibody–desmoglein-3 binding – biochemical, validation compound set, bead-based, flow cytometry, pilot screen (AID 588368;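 active means binding below the plate cutoff, the plate median minus 3 SD, with a reading above zero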;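 further: signal is the median channel fluorescence of bead-bound GFP antibody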). As to conditions: Protein G beads, DSG3-Fc, scFv-GFP binding, at 10 µM, stronger effect = lower value.
Experiment [14] is described as follows: Nile Red efflux blockade in pump-expressing yeast – validation compound set, multiplex, phenotypic, pilot screen (AID 588506;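 active means efflux inhibition above 0.42, the validation set average plus 4 SD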;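 further: Nile Red retained in cells so higher fluorescence means more efflux inhibition; 0 = negative control wells and 1 = enniatin B 25 µM full block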). The settings on record: S. cerevisiae pump-expressing triplex, Nile Red efflux flow cytometry; at 10 µM; stronger effect = higher value; the pumps come from Candida albicans.
In experiment [15] the target is ATP-binding cassette sub-family B member 6 (Homo sapiens) (UniProt Q9NP58). The experiment in a line: blockers of ABCB6-driven porphyrin uptake – K562-ABCB6 cells, flow cytometry, validation set, pilot screen (AID 588550;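 active means inhibition above the screen-wide mean plus 3 SD, about 51%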;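 further: 0% = DMSO wells and 100% = benzethonium chloride 70 µM positive control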). As to conditions: K562-ABCB6 porphyrin accumulation, 1 h, at 10 µM, stronger effect = higher value.
Experiment [16] is described as follows: AML differentiation inducers, ER-HoxA9 marrow cells – cell-based, GFP/MAC1 double positive, flow cytometry, validation set, primary screen (AID 588685;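 active means differentiation response of at least 50%, scaled between solvent and reference control, from cells with both markers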;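 further: compound exposure lasts four days before antibody staining and flow analysis; 0% = DMSO wells and 100% = 5 µM fulvestrant positive control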). As to conditions: stronger effect = higher value, normalized: vehicle 0, fulvestrant 100.

Molecules are shown by their SMILES. Records with an inconclusive call do not appear. Active and inactive are the calls of the source.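 How the source made its calls, unless noted: active means inhibition above 54%, about 3 SD of non-fluorescent compounds; inactive means the rest.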

Sequence of AP-2 complex subunit beta (Homo sapiens) (P63010 whole entry, looked up, the tested form may be a part, one chain of several): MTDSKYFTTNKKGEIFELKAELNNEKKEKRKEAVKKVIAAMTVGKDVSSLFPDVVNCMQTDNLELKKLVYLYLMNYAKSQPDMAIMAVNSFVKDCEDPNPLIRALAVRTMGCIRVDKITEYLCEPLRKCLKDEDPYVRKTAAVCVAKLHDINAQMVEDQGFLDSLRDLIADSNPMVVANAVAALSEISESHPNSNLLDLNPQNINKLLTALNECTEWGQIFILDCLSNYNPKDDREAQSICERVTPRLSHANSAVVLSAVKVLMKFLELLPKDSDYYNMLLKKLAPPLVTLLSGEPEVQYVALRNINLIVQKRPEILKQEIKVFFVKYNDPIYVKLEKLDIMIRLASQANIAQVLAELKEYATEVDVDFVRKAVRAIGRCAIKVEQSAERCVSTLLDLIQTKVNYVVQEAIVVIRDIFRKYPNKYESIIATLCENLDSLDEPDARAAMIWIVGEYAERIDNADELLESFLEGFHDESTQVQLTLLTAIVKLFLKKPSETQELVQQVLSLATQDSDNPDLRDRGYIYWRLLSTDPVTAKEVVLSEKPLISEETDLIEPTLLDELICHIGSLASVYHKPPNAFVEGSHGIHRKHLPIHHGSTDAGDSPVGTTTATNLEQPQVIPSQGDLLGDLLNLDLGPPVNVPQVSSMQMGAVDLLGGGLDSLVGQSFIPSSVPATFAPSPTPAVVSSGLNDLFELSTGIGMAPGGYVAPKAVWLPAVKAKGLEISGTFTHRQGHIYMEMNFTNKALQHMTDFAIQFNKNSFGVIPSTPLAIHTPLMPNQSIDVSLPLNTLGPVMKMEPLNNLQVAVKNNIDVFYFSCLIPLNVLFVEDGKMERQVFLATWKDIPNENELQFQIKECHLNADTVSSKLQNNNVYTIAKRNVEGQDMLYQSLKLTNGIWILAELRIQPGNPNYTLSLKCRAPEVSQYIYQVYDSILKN
Sequence of Beta-2 adrenergic receptor (Homo sapiens) (P07550 whole entry, looked up): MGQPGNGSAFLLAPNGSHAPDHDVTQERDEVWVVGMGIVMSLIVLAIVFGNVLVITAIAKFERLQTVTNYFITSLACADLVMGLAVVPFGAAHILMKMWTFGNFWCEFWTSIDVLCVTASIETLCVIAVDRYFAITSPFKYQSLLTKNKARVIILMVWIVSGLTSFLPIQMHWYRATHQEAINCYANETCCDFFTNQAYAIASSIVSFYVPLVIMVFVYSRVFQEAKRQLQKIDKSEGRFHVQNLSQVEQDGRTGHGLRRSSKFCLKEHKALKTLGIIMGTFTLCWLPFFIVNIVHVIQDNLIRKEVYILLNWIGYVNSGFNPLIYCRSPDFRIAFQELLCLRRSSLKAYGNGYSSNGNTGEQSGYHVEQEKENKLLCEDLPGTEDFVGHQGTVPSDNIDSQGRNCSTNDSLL
Sequence of ATP-binding cassette sub-family B member 6 (Homo sapiens) (Q9NP58 whole entry, looked up): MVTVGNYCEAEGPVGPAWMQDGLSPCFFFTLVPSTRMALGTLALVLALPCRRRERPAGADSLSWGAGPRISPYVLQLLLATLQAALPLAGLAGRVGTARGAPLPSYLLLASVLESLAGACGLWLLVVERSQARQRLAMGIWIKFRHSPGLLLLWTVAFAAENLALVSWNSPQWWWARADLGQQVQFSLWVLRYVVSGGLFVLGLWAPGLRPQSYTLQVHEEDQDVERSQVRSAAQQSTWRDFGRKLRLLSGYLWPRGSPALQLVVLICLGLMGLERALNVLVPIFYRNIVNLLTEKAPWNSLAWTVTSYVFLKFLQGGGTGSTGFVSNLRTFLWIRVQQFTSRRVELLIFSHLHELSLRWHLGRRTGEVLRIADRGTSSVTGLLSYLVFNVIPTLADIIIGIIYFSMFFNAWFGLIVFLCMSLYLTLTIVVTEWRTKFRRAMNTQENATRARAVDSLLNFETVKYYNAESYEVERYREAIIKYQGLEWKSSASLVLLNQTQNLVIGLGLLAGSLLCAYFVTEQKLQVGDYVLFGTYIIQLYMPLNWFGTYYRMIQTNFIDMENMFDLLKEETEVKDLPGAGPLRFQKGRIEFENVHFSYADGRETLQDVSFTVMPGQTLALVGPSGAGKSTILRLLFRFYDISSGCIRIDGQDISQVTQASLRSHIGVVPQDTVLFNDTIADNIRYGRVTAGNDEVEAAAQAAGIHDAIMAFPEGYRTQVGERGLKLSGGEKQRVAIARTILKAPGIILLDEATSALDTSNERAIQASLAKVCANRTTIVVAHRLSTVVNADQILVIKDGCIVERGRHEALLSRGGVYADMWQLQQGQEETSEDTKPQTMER
Sequence of Integrin beta-1 (Homo sapiens) + Integrin alpha-4 (Homo sapiens) (P05556 whole entry, looked up): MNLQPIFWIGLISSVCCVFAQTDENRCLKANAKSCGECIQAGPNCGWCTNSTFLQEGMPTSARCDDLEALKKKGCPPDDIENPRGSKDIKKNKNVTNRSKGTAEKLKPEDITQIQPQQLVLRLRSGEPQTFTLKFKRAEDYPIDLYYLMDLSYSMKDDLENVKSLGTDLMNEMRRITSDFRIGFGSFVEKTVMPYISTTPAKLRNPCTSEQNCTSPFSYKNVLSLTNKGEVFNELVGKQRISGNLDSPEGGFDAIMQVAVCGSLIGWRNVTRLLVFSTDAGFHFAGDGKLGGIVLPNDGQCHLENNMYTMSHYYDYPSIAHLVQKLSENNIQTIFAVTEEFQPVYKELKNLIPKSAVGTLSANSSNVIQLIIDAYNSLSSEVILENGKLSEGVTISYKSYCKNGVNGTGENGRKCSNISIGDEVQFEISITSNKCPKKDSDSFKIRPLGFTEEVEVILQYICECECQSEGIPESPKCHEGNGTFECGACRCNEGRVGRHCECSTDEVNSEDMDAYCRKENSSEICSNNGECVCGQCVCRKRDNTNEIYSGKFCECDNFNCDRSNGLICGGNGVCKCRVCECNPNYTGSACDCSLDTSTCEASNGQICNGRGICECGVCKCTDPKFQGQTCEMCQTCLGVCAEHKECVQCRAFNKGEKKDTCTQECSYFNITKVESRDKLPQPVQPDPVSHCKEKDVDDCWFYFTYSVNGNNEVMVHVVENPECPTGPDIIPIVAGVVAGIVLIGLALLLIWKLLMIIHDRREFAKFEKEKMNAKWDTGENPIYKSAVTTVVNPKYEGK
Sequence of Integrin beta-1 (Homo sapiens) + Integrin alpha-4 (Homo sapiens) (P13612 whole entry, looked up): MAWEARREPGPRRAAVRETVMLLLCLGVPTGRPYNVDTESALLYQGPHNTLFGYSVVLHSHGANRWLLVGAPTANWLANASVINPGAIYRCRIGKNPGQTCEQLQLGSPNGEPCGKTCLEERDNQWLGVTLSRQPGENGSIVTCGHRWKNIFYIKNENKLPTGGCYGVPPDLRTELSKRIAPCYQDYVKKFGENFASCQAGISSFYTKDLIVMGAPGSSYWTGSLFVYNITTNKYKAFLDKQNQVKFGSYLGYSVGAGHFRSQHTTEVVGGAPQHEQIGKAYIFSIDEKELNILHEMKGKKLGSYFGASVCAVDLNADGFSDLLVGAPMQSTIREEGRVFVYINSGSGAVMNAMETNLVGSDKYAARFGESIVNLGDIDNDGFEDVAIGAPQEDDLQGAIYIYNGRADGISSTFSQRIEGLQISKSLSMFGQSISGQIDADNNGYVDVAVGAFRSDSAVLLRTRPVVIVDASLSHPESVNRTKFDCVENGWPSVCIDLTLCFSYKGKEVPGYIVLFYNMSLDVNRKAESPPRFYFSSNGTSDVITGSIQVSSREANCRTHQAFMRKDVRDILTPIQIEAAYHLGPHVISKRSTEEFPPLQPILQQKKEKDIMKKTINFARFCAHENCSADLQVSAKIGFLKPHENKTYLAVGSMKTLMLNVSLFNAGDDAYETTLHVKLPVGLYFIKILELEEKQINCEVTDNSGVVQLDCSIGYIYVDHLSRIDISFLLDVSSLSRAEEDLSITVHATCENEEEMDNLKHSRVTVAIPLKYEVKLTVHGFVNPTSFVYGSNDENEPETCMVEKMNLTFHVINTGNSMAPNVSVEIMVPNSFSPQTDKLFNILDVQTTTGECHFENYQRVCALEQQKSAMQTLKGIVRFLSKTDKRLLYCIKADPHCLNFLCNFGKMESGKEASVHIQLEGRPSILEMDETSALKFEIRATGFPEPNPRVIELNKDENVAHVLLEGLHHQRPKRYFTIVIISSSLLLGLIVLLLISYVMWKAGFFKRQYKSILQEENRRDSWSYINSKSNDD
Sequence of Beta-adrenergic receptor kinase 1 (Homo sapiens) (P25098 whole entry, looked up): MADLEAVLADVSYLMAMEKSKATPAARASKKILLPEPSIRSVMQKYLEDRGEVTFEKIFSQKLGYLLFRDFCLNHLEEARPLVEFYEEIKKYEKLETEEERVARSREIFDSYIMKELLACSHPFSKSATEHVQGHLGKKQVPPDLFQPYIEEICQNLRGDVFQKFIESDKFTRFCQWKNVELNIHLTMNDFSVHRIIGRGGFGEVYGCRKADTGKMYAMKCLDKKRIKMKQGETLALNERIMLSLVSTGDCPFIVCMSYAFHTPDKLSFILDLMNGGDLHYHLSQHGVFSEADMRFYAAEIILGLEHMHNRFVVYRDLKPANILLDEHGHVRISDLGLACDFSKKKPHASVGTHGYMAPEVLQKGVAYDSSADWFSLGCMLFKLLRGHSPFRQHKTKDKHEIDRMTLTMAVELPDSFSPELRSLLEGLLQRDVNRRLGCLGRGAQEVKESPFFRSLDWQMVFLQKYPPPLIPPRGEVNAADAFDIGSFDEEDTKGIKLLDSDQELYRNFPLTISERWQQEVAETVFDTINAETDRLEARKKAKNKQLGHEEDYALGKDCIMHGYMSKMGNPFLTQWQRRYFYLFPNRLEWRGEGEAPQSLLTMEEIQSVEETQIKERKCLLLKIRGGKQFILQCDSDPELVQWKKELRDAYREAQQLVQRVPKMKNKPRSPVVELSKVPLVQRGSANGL

The inhibition is the drop in the measured response relative to a control, in per cent. Consider `COc1ccc2[nH]c3c(c2c1)CCNC3C1CC=C(C)CC1` (stereo not given), for which, in experiment [1], the percent of DMSO control GFP was 95.9% (inactive). For the same molecule, the GFP response vs DMSO in experiment [2] was 128% (inactive); in experiment [4], 79.8% (inactive). Besides, the percent response of DMSO control in experiment [3] was 104% (inactive). Also, in experiment [5], the GFP response, % of DMSO was 101% (inactive). Further, the double positive events in [6] came to 69%. Besides, the vesicle binding response in experiment [6] is 519% (inactive). Moreover, the inhibition in experiment [7] was 7.43% (inactive); in experiment [11] it was 2.43% (inactive); in experiment [15], -1% (inactive). Besides, the superoxide response (% of plate) in experiment [8] was 111% (inactive). Moreover, in experiment [9], the aptamer binding inhibition was -1% (inactive). Further, the response was 13.6% (inactive) in experiment [10] and -0.18% (inactive) in [12]. For the same molecule, the binding (% of control) in [13] is 113% (inactive). Besides, in [14], the efflux inhibition (fraction of control) is 0.12 (inactive). In experiment [16], the differentiation response was 0.82% (inactive).
Turning to `CCOc1ccc(C(=O)N2CCCC2C(=O)O)cc1` (stereo not given), in experiment [1], the percent of DMSO control GFP is 97.9% (inactive). Further, the GFP response vs DMSO in experiment [2] was 101% (inactive); in [4] it was 103% (inactive). Besides, the percent response of DMSO control in experiment [3] was 100% (inactive). The GFP response, % of DMSO in [5] was 102% (inactive). In experiment [6], this molecule yielded a double positive events of 62.9%. Further, the vesicle binding response in experiment [6] was 163% (inactive). Further, the inhibition in experiment [7] is 13.4% (inactive); in experiment [11], 1.45% (inactive); in experiment [15], 6% (inactive). The superoxide response (% of plate) in experiment [8] was 107% (inactive). Moreover, the aptamer binding inhibition in experiment [9] is 6% (inactive). The response is -15.7% (inactive) in [10] and 6.32% (inactive) in experiment [12]. In addition, the binding (% of control) in experiment [13] was 101% (inactive). Moreover, the efflux inhibition (fraction of control) in experiment [14] was -0.04 (inactive). In experiment [16], the differentiation response is -1.05% (inactive).
In the case of `COc1cc(CNCCc2ccccc2F)ccc1OCC(=O)N1CCCCC1`, in [1], the percent of DMSO control GFP was 98.6% (inactive). Further, the GFP response vs DMSO was 104% (inactive) in experiment [2] and 114% (inactive) in experiment [4]. Moreover, the percent response of DMSO control in experiment [3] is 96.7% (inactive). In experiment [5], the GFP response, % of DMSO was 100% (inactive). Further, in [6], the double positive events came to 57.8%. For the same molecule, the vesicle binding response in [6] is 196% (inactive). Moreover, the inhibition in [7] was -1.79% (inactive); in experiment [11], 22.6% (inactive); in [15] it was 2% (inactive). In addition, in experiment [8], the superoxide response (% of plate) was 103% (inactive). The aptamer binding inhibition in experiment [9] is -1% (inactive). In addition, the values for the response in experiment [10] and in experiment [12] were -8.73% (inactive) and -3.26% (inactive), respectively. In [13], the binding (% of control) is 98.2% (inactive). Also, the efflux inhibition (fraction of control) in [14] was -0.35 (inactive). Further, the differentiation response in experiment [16] was 29.6% (inactive).
Turning to `O=C(N/C(=C/C=C\c1ccccc1)C(=O)N1CCOCC1)c1ccc(Br)cc1`, in [1], the percent of DMSO control GFP is 98.4% (inactive). The GFP response vs DMSO in experiment [2] is 107% (inactive); in [4], 123% (inactive). Besides, the percent response of DMSO control in experiment [3] is 100% (inactive). For the same molecule, the GFP response, % of DMSO in experiment [5] is 115% (inactive). This molecule also registered a double positive events in experiment [6] of 65.2%. Also, the vesicle binding response in experiment [6] was 185% (inactive). Further, the inhibition was 2.29% (inactive) in experiment [7], 6.94% (inactive) in experiment [11] and 2% (inactive) in experiment [15]. In addition, in experiment [8], the superoxide response (% of plate) was 84.9% (inactive). Besides, the aptamer binding inhibition in experiment [9] is 1% (inactive). For the same molecule, the response is -28% (inactive) in [10] and 2.4% (inactive) in experiment [12]. Moreover, the binding (% of control) in [13] was 103% (inactive). In experiment [14], the efflux inhibition (fraction of control) was 0.42 (inactive). In [16], the differentiation response is -6.96% (inactive).
As to `CC(=O)c1cc2c(cc1NC(=O)c1ccco1)OCCO2`, the percent of DMSO control GFP in experiment [1] is 103% (inactive). In addition, the GFP response vs DMSO was 107% (inactive) in experiment [2] and 120% (inactive) in experiment [4]. Moreover, the percent response of DMSO control in [3] is 109% (inactive). For the same molecule, in experiment [5], the GFP response, % of DMSO is 110% (inactive). In experiment [6], this molecule displayed a double positive events of 58.2%. The vesicle binding response in [6] was 178% (inactive). Also, the inhibition was 10.8% (inactive) in experiment [7], -8.68% (inactive) in [11] and 2% (inactive) in experiment [15]. Also, in [8], the superoxide response (% of plate) was 91.9% (inactive). In addition, the aptamer binding inhibition in experiment [9] is 1% (inactive). In addition, the response in experiment [10] was -30.9% (inactive); in experiment [12], -7.07% (inactive). In addition, the binding (% of control) in [13] is 99.5% (inactive). Further, the efflux inhibition (fraction of control) in experiment [14] was -0.04 (inactive). For the same molecule, the differentiation response in experiment [16] was -11.9% (inactive).
